Six compounds from PubChem BioAssay (Tox21) can be followed below.

Assay [1] is described as follows: qHTS assay to identify small molecule antagonists of the estrogen related receptor (ERR) signaling pathway from Tox21 library - cell viability counter screen (AID 1224834). Further: nearly all actives have a fitted effect of over 30% in size. Further: potency means the concentration at half of the fitted maximal effect. Put shortly: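 CellTiter-Fluor fluorescence measured; ERR cells; 17.5 h compound incubation at 37 C; 30 min reagent step.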
The target in assay [2] is Luciferin 4-monooxygenase (Photinus pyralis) (UniProt P08659). In words: qHTS assay to identify small molecule inhibitors of firefly luciferase (AID 1224835). Further: nearly all actives have a fitted effect of over 25% in size. Further: potency means the concentration at half of the fitted maximal effect. Put shortly:
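Inhibition of purified Photinus luciferase is measured by luminescence. Substrate levels (D-luciferin, ATP) sit at their KM values. Each compound is tested in a concentration series.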
(qHTS replaces the single test concentration by a dilution series.)

A short description of assay [3]: qHTS assay to identify small molecule agonists of the constitutive androstane receptor (CAR) signaling pathway - cell viability counter screen (AID 1224836). Further: nearly all actives have a fitted effect of over 45% in size. Put shortly: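 HepG2 cells stably carrying hCAR and a CYP2B6-2.2kb reporter; 15-concentration compounds plus PK11195 (final 0.75 uM), 23 hr at 37 C/5% CO2. Viability read by CellTiter-Fluor fluorescence.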
Assay [4] is described as follows: qHTS assay to identify small molecule antagonists of the constitutive androstane receptor (CAR) signaling pathway - cell viability counter screen (AID 1224837). Further: nearly all actives have a fitted effect of over 45% in size. Further: potency means the concentration at half of the fitted maximal effect. Put shortly: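 Using CellTiter-Fluor, viability is scored in HepG2 cells stably carrying hCAR and a 2.2kb CYP2B6 reporter after 23 hr compound exposure across 15 concentrations, with CITCO present at 50 nM.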

Assay [5] can be described thus: qHTS assay to identify small molecule antagonists of the estrogen related receptor signaling pathway with the pleiotropic PPARgamma coactivator (PGC) from Tox21 10K library - cell viability counter screen (AID 1224840; active means well fitted cell-killing curve with a large enough effect in the repeat runs, not every such curve was filed as active; further: nearly all actives have a fitted effect of over 40% in size; further: potency means the concentration at half of the fitted maximal effect). Put shortly: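 Here the PGC/ERR cells serve as a cytotoxicity control: they are exposed to compounds for 17.5 hours at 37 C, and live-cell signal is quantified using CellTiter-Fluor fluorescence.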

In assay [6] the target is Thyrotropin receptor (Homo sapiens) (UniProt P16473). In words: qHTS assay to identify small molecule agonists of the thyroid stimulating hormone receptor (TSHR) signaling pathway (AID 1224843; calls by dose curve; further: nearly all actives have a fitted effect of over 45% in size). Put shortly: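 HEK293 cells stably bearing the thyrotropin receptor were plated at 800 cells/well and challenged with compound (30 min, RT). Accumulated cAMP was quantified via cAMP-d2 competing for cryptate-tagged antibody.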
Thyrotropin receptor (Homo sapiens), sequence (P16473 whole entry, looked up): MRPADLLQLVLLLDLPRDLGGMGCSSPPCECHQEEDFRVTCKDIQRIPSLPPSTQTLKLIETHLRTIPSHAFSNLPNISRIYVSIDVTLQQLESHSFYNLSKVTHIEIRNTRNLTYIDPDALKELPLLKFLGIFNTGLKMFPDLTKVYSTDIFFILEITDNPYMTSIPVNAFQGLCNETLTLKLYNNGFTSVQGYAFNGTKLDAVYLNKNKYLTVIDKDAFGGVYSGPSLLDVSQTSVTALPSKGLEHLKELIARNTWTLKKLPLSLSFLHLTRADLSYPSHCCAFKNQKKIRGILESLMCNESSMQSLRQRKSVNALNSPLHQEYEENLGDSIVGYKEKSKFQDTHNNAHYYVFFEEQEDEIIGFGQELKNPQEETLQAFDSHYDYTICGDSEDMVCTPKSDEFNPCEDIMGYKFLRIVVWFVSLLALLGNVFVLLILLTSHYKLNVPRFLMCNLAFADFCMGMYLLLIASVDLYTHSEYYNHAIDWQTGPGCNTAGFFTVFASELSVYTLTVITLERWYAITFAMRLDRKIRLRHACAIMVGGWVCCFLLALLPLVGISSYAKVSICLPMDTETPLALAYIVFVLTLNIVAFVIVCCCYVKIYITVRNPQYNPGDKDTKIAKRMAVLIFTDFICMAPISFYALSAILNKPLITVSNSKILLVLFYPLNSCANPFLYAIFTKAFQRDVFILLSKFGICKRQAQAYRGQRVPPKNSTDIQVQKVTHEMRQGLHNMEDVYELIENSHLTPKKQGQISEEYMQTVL

Assay [7] in a line: qHTS assay to identify small molecule agonists of the hypoxia (HIF-1) signaling pathway - cell viability counter screen (AID 1224844; calls by dose curve; further: nearly all actives have a fitted effect of over 50% in size). Put shortly:
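Multiplexed with the HRE beta-lactamase assay, this viability read used CellTiter-Glo luminescence (30 min, RT) on HRE-bla ME-180 cells treated 17 hrs with compounds in 0.5% dialyzed FBS medium.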

The nature of assay [8]: qHTS assay to identify small molecule agonists of H2AX (AID 1224845; active means well fitted activation curve with a large enough effect in the signal ratio in the repeat runs, not every such curve was filed as active; the % refers to the signal ratio; further: potency means the concentration at half of the fitted maximal effect). A digest of the protocol:
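Phospho-H2AX Ser139 measured by HTRF (ex 320 nm; em 665 and 620 nm) after 24 hr antibody incubation. Compounds, 15 concentrations, 0.76% DMSO, were applied to CHO-K1 cells for 3hr at 37C before lysis.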

Assay [9] in a line: qHTS assay to identify small molecule agonists of the hypoxia (HIF-1) signaling pathway (AID 1224846; active means well fitted activation curve with a large enough effect in the signal ratio in the repeat runs, not every such curve was filed as active; the % refers to the signal ratio). A digest of the protocol: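 Hypoxia-pathway activation was scored as increased beta-lactamase from an HRE-controlled reporter in ME-180 cells; plated at 2,000 cells per well with 0.5% dialyzed FBS, they were exposed 17 hrs to compounds and then given CCF4-AM.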
Assay [10] can be described thus: qHTS assay to identify small molecule agonists of H2AX - cell viability counter screen (AID 1224847; calls by dose curve; further: nearly all actives have a fitted effect of over 30% in size; further: potency means the concentration at half of the fitted maximal effect). Put shortly: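 CHO-K1 cells plated overnight at 37C, then exposed 3 h at 37C to compounds at 15 concentrations (0.76% DMSO final). Viability by CellTiter-Glo luminescence after 30 min at room temperature.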
A short description of assay [11]: qHTS RealTime-Glo MT Cell Viability Assay in HepG2 cells - 24 hour (AID 1224867). Further: nearly all actives have a fitted effect of over 50% in size. Put shortly: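 HepG2 cells (600/well) were dispensed with RealTime-Glo reagents, incubated 5 h at 37 °C, then treated with compounds in DMSO for up to 40 h. Nonlytic NanoLuc luminescence reflecting viable cells was read at each stated time point.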
The nature of assay [12]: qHTS RealTime-Glo MT Cell Viability Assay in HEK293 cells - 32 hour (AID 1224868). Further: nearly all actives have a fitted effect of over 50% in size. Further: potency means the concentration at half of the fitted maximal effect. Put shortly:
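HEK293 cells seeded with NanoLuc/prosubstrate reagent, rested 5 h at 37 C, then dosed and kept at 37 C up to 40 h. Nonlytic real-time luminescence from viable cells read at 0, 8, 16, 24, 32 and 40 h.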

The nature of assay [13]: A CellTox Green Cytotoxicity Assay to monitor cytotoxicity in HEK293 cells - 0 hour (AID 1224869). Further: nearly all actives have a fitted effect of over 50% in size. Put shortly: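 Seeding of HEK293 cells together with cytotoxicity dye preceded a 5 h incubation at 37 C/5% CO2. Test compounds in DMSO were then added and fluorescence monitored across 40 h.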
Assay [14] can be described thus: qHTS RealTime-Glo MT Cell Viability Assay in HepG2 cells - 40 hour (AID 1224870). Further: nearly all actives have a fitted effect of over 50% in size. Put shortly:
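Real-time viability: cells seeded at 600 per well together with NanoLuc and cell-permeant prosubstrate, compounds added after 5 h incubation. Luminescence tracked at 0, 8, 16, 24, 32 and 40 h of exposure.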

The target of assay [15] is Nuclear receptor subfamily 1 group I member 3 (Homo sapiens) (UniProt Q14994). Kind of assay: qHTS assay to identify small molecule antagonists of the constitutive androstane receptor (CAR) signaling pathway (AID 1224838).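 Further: HepG2 cells stably expressing hCAR with CYP2B6 luciferase reporter stimulated by CITCO; nearly all actives have a fitted effect of over 40% in size.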 Further: potency means the concentration at half of the fitted maximal effect. Put shortly:
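Reporter luminescence was quantified after 24 h exposure of hCAR/CYP2B6-2.2kb double-stable HepG2 cells to compounds at 15 concentrations in the presence of 50 nM CITCO final.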

Assay [16] has the same target. In words: qHTS assay to identify small molecule agonists of the constitutive androstane receptor (CAR) signaling pathway (AID 1224839). Further: nearly all actives have a fitted effect of over 15% in size. Further: potency means the concentration at half of the fitted maximal effect. A digest of the protocol: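 HepG2 cells stably co-transfected with hCAR and a CYP2B6-2.2kb luciferase reporter; compounds at 15 concentrations with 0.75 uM PK11195 present. After 24 hr at 37 C, luciferase read by ONE-Glo luminescence.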

A short description of assay [17]: qHTS assay to identify small molecule antagonists of the estrogen related receptor signaling pathway with the pleiotropic PPARgamma coactivator (PGC) from Tox21 10K library (AID 1224841; call rule not given here; further: potency means the concentration at half of the fitted maximal effect). Put shortly:
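Each well held 2,000 PGC/ERR cells, pre-incubated six hours (37 C, 5% CO2). Test substances in DMSO were added by pin tool and left for 18 h at 37 C before luciferase detection by One-Glo.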

Assay [18] is described as follows: qHTS assay to identify small molecule agonists of the estrogen related receptor signaling pathway with the pleiotropic PPARgamma coactivator (PGC) from Tox21 10K library (AID 1224842). Further: nearly all actives have a fitted effect of over 15% in size. A digest of the protocol:
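Luminescence from One-Glo (30 min, room temperature) measured after PGC/ERR cells had 18 h at 37 C with pinned compound (23 nL in DMSO). Cells had been seeded at 2,000 per well and pre-incubated 6 h.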

A short description of assay [19]: qHTS assay to identify small molecule antagonists of the estrogen related receptor (ERR) signaling pathway from Tox21 library (AID 1224848). Further: nearly all actives have a fitted effect of over 50% in size. Further: potency means the concentration at half of the fitted maximal effect. A digest of the protocol: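 Reading was by luminescence 30 min after ONE-Glo addition. Before that, ERR cells at 2,000 per well had rested 6 h at 37 C/5% CO2 and then received pin-tooled compounds in DMSO for 18 h at 37 C.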

Assay [20] is described as follows: qHTS assay to identify small molecule agonists of the estrogen related receptor (ERR) signaling pathway from Tox21 library (AID 1224849; calls by dose curve; further: nearly all actives have a fitted effect of over 15% in size). The note with it: ERR reporter cell line, ONE-Glo luciferase, 18 h; at 92.4 µM (top of the series). A digest of the protocol: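 Six hours post-seeding at 37 C/5% CO2, ERR cells receive DMSO-solubilised compounds; after 18 h at 37 C, ONE-Glo reagent is applied and luminescence recorded.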

Several values for one entry are separate records, joined by “and”; a condition that tells them apart may be missing. Equal entries are not always repeated. Results filed as inconclusive are left out. Some compounds were tested as several samples or in several runs, with calls that do not always agree. Activity calls are given as the source filed them. Unless noted, the call rests on the fitted dose curve; in most records, active means well fitted curve in the direction sought with a large enough effect in the repeat runs; inconclusive means weak or mixed curves; inactive means no such curve, though single readings can be large; an effect the other way counts as inactive or inconclusive.
On the % scale 0 is the no-effect control and ±100 the full control effect.

Luciferin 4-monooxygenase (Photinus pyralis), sequence (P08659 whole entry, looked up): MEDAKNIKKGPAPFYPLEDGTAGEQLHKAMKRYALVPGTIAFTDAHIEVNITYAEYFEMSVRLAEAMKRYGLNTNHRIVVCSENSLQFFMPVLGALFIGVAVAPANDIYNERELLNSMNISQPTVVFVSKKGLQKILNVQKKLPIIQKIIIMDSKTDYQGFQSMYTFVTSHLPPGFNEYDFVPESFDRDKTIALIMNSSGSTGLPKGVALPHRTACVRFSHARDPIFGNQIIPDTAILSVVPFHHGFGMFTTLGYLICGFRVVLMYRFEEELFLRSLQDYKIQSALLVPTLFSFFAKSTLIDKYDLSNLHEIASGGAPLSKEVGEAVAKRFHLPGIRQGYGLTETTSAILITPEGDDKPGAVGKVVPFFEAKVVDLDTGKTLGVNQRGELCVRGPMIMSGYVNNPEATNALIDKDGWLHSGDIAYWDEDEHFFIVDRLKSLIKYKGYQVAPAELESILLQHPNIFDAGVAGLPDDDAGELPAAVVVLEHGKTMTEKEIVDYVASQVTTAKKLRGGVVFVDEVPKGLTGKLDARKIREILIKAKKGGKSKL
Nuclear receptor subfamily 1 group I member 3 (Homo sapiens), sequence (Q14994 whole entry, looked up): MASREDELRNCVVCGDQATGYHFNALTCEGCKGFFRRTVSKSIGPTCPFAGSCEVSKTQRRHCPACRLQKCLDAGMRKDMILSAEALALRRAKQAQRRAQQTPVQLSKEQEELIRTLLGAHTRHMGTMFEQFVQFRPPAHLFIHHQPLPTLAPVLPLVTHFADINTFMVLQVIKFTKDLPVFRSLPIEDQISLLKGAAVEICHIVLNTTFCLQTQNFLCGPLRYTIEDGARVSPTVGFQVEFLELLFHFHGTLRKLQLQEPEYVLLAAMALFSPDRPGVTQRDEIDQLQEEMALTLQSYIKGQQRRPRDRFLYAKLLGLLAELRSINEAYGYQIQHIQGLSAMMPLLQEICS

As to `CC[N+](CC)(CC(=O)Nc1c(C)cccc1C)Cc1ccccc1`, the Potency result in [1], in [2], in assay [3], in assay [4], in [5] and in assay [6] was “inactive” in each case. Moreover, the Potency entry in [7], in assay [8], in assay [10], in [11], in assay [12] and in assay [13] was “inactive” each time. Moreover, the Potency result in [14] is “inactive”. Besides, the result in assay [9] was inactive.
On to `O=c1c(O)c(-c2ccc(O)c(O)c2)oc2cc(O)cc(O)c12`, for which the Potency is 43.6 µM (active) and 27.3 µM (active) and inactive in [1]; 35.9 µM (active) [middle of 4 runs] in assay [2]; 54.5 µM (active) and inactive in assay [16]. Further, the Potency entry in assay [3], in assay [15], in assay [6], in assay [7], in assay [11] and in assay [12] was “inactive” throughout. For the same compound, the Potency result in assay [13] and in [14] was “inactive” each time.
Regarding `C=C1C[C@]23C[C@@]1(O)CC[C@H]2[C@@]12C=C[C@H](O)[C@@](C)(C(=O)O1)[C@H]2[C@@H]3C(=O)O`, the Potency result in [1], in assay [2], in assay [5], in assay [17], in [18] and in [6] was “inactive” throughout. Moreover, the Potency entry in [7], in [8], in assay [10], in [19], in [11] and in assay [12] was “inactive” in each case. Besides, the Potency entry in assay [13] and in [14] was “inactive” throughout. Also, in assay [9], the compound was called inactive. Besides, the activity change, positive = activation in assay [20] is 4.32% (inactive) and 5.25% (inactive).
In the case of `C[n+]1ccn(CCO)c1`, the Potency result in assay [1], in assay [2], in assay [3], in [4], in assay [5] and in [17] was “inactive” throughout. The Potency entry in assay [18], in [7], in assay [8], in [10], in [19] and in assay [11] was “inactive” in each case. In addition, the Potency result in [12], in [13] and in [14] was “inactive” throughout. Besides, the compound was classed as inactive in assay [9]. For the same compound, the activity change, positive = activation in [20] is 4.16% (inactive) and -3.23% (inactive).
As to `CC(C=O)Cc1ccc(C(C)(C)C)cc1` (stereo not given), the Potency entry in assay [1], in [3], in [4], in assay [15], in assay [16] and in assay [5] was “inactive” in each case. Also, the Potency entry in assay [17], in assay [18], in assay [6], in assay [7], in assay [8] and in assay [10] was “inactive” in each case. The Potency entry in assay [19], in assay [11], in [12], in assay [13] and in assay [14] was “inactive” each time. Also, in [9], the compound was classed as inactive. The activity change, positive = activation in assay [20] is -5.89% (inactive) and -7.2% (inactive).
In the case of `c1cnc2c(c1)ccc1cccnc12`, the Potency in assay [1] was 19.5 µM (active) and 2.17 µM (active) and 4.86 µM (active); in [2] it was 71.7 µM (active) and inactive; in assay [4], 617 nM (active) and 1.93 µM (active); in [15] it was 219 nM (active) and inactive and 864 nM (active); in assay [5], 2.76 µM (active) and 2.73 µM (active); in assay [17] it was 777 nM (active) and 969 nM (active) and 1.72 µM (active). Also, the Potency in assay [8] was 6.35 µM (active); in [10] it was 80.8 µM (active) and inactive; in assay [19], 1.23 µM (active) and 1.09 µM (active) and 1.54 µM (active); in assay [12], 3.5 µM (active) and 7.76 µM (active). For the same compound, the Potency result in assay [16], in assay [18], in [6], in assay [7], in assay [11] and in assay [13] was “inactive” in each case. Besides, in [14], the Potency result was “inactive”. For the same compound, in [20], the activity change, positive = activation is -72.1% (inactive) and -45.5% (inactive) and -63.4% (inactive).
